Source: PubChem BioAssay
TRPV1 agonist = agonists of human vanilloid receptor 1 (TRPV1) | TRPV1-expressing cells, Fluo-8 calcium influx, agonist mode | activation, % at 8.33 µM | AID 540275 | 320,000 tested, 0.19% active; in the data active means activation above about 80%; inconclusive means between about 30% and that limit
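TRPV1-expressing cells were cultured overnight at 35.5C and loaded with Fluo-8 calcium dye for 40 to 90 min at room temperature. After a 10 s baseline, compound was added and calcium influx was read kinetically for 3 min (ex 480/em 520 nm).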
TRPV1 potentiator = potentiators of human vanilloid receptor 1 (TRPV1); Q8NER1; TRPV1-expressing cells, Fluo-8 calcium influx, capsaicin EC20 potentiation; potentiation, % at 8.33 µM; 320,000 tested, 0.02% active; in the data active means potentiation above about 80%; inconclusive means between about 30% and that limit
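Cells expressing TRPV1 were dye-loaded with Fluo-8 and read kinetically: 10 s baseline, 3 min after compound (agonist portion), then 2 min after EC20 capsaicin (allosteric enhancer portion). Calcium-bound dye fluorescence at 480/520 nm.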
TRHR PAM = allosterically enhances the human TRH receptor | P34981 | TRHR cells, fluo-8 calcium fluorescence, EC20 TRH enhancement | enhancement, % at 2 µM | 360,000 tested, 0.66% active | AID 493056; in the data active means enhancement above about 30%
Target sequence (P34981 whole entry, looked up): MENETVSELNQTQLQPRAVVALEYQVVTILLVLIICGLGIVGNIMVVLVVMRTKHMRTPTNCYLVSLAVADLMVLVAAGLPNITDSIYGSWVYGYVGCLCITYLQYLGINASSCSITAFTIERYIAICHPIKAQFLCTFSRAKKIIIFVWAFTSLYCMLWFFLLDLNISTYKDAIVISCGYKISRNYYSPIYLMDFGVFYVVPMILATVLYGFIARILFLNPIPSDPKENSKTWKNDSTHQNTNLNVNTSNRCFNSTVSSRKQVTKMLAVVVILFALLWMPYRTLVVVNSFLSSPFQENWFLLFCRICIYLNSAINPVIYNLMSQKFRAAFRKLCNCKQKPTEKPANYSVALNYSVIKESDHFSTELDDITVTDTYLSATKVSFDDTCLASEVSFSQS
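Enhancer read-out: after compound pinning and an initial kinetic agonist-mode read, an EC20 of TRH (10 nM final) was injected and fluo-8 calcium signal (Ex 480/Em 530) followed at 1 s/cycle for 100 cycles in TRHR-expressing cells.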
TRPML1 ag = agonists of human TRPML1 channel | activation, % (test concentration not listed) | 410,000 tested, 0.12% active | TRPML1-expressing cells, Ca2+ dye fluorescence, FDSS; in the data active means activation above about 50%; inconclusive means mostly about 30% to 49%
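Calcium fluorescence on an FDSS kinetic reader gave the read-out. Tet-induced TRPML1-DL cells were plated overnight, dye-loaded (Ca8 with quencher, 45-90 min, room temperature, dark), then read 110 s after compound addition, and again 110 s after 4uM final 54-4 (EC80).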
TRHR agonist = activates the human TRH receptor. P34981. TRHR cells, calcium flux fluo-8, FDSS agonist mode. activation, % at 2 µM. 360,000 tested, 0.18% active; in the data active means activation above about 30%
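Steps: seed TRHR cells overnight; add fluo-8 no-wash Ca dye, RT 30 min–1.5 h; record 10 s baseline; pin-transfer compounds; monitor fluorescence 1 cycle/s for the agonist window. Calcium increases flag candidate agonists.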
TRPML1 blocker = human mucolipin-1 channel inhibition; Q9GZU1; TRPML1-inducible cells, Ca2+ dye fluorescence, FDSS; stronger effect = lower value; inhibition of EC80 agonist-evoked calcium signal; activity change, negative = inhibition, % (test concentration not listed); 390,000 tested, 0.02% active; AID 624415; in the data active means activity change below about -50%; inconclusive means between about -30% and that limit;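 further: stimulus is agonist 54-4 at its EC80 concentration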
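Calcium fluorescence in TRPML1-DL cells induced overnight with Tet: a 110 s read after compound pin addition, then a 110 s antagonist read after challenge with 54-4 at 4 uM final (EC80).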
Numbers stand for hits; . = inactive; ? = inconclusive; / = no result given. Sampled rows, rich in hits. Any-hit rate of the full collection: about 0.99%.

SMILES	TRPV1 agonist	TRPV1 potentiator	TRHR PAM	TRPML1 ag	TRHR agonist	TRPML1 blocker
COc1ccc(-c2onc(C)c2C)cc1S(=O)(=O)Nc1ccc(OC(F)(F)F)cc1	/	/	.	.	.	.
O=C(Nc1cccnc1)c1ccc(F)cc1	.	.	.	.	.	.
O=S(=O)(Nc1nc2ccccc2nc1Nc1ccc2c(c1)OCO2)c1ccccc1	.	?	.	.	.	.
COc1ccc(OC)c(S(=O)(=O)N2CCN(Cc3ccccc3)CC2)c1	.	.	31	/	.	/
Cc1ccc2ncc(C)c(/C=C/c3ccc(N(C)C)cc3)c2c1	/	/	/	.	/	/
CC(C)(C)OC(=O)CNC(=O)c1[nH]cnc1C(=O)N[C@@H](Cc1ccccc1)C(=O)OC(C)(C)C	82.0	.	.	.	.	.
Cc1ccc(-c2c(C(=O)N/N=C/c3ccc(OC(C)C)cc3)nnn2-c2nonc2N)cc1	.	.	32.7	.	.	.
Cc1ccc(NC(=O)c2cc(N3C(=O)C4CC=CCC4C3=O)ccc2N2CCOCC2)cc1Cl (configuration not stated)	.	.	38.6	.	.	.
Cc1[nH]c2ccc(F)cc2c1CCNC(=O)c1cc2cc(Cl)ccc2oc1=O	/	/	.	.	.	.
Cc1ccc(OCCn2cc(C(=O)C3CCCCC3)c3ccccc32)cc1	/	/	.	.	.	.
Cc1ccc(N/C=C(\[N+](=O)[O-])S(=O)(=O)c2ccccc2)cc1	.	.	31	.	.	.
CCN1CCN(Cc2c(O)ccc3c(=O)c(-c4ccccc4OC)coc23)CC1	.	.	.	.	.	.
Cc1ccc(C2=NS(=O)(=O)N(C)C(C(=O)NCc3cccs3)=C2)cc1	92	.	.	.	.	.
Cc1ccc(S(=O)(=O)c2c(N)n(Cc3ccco3)c3nc4ccccc4nc23)cc1C	.	.	.	.	.	.
CCc1ccccc1NC(=O)c1cnc(N2CCCCC2)c2ccccc12	/	/	.	.	.	.
Cc1c(/C=N/NC(=O)C(NC(=O)c2ccc3c(c2)OCO3)C(C)C)c2ccccc2n1C (configuration not stated)	.	.	32	.	.	.
O=C(c1ccc(NS(=O)(=O)c2ccccc2)cc1)N1CCCC1	.	.	.	.	.	.
CCCCOc1ccc(S(=O)(=O)N2CCN(c3ccccc3OCC)CC2)cc1	/	/	32.2	.	.	.
CCC(C)Sc1cccc(-c2nc3ccc(Cl)cn3c2NCc2ccccc2)c1 (configuration not stated)	87	.	.	.	.	.
Cc1cc(F)ccc1NC(=O)C(c1ccccc1)N1Cc2ccccc2C1=O (configuration not stated)	/	/	.	.	.	.
CCOc1ccc(CC(=O)Nc2nccs2)cc1	.	.	.	.	.	.
COc1cccc(C(=O)n2nc(-c3ccco3)nc2NCc2cccs2)c1	/	/	.	.	.	.
Cc1cc(C)cc(N2C(=O)N(Cc3cc(=O)n4ccccc4n3)c3ccccc3S2(=O)=O)c1	/	/	.	.	.	.
O=[N+]([O-])c1ccccc1S(=O)(=O)N1CCN(C2CCN(Cc3ccccc3)CC2)CC1	.	.	31	.	.	.
O=C(Cc1ccccc1)Nc1ccccc1C(=O)N1CCCCC1	.	.	.	.	.	.
SMILES	TRPV1 agonist	TRPV1 potentiator	TRHR PAM	TRPML1 ag	TRHR agonist	TRPML1 blocker
CC1CCCCN1C(=O)C1CCN(c2nc(-c3ccccc3)nc3c2CCC3)CC1 (configuration not stated)	.	.	39	.	.	.
Cc1nn2c(CN(C(=O)CN3CCOCC3)c3ccccc3)nnc2c2ccccc12	.	.	.	.	.	.
O=C(Nc1ccc(Cl)cc1Cl)[C@@H]1CC=C[C@@H]2CCN(C3CC3)C(=O)[C@@H]21	/	/	/	.	/	/
COc1ccc2oc(=O)c(C(=O)NCCc3c(C)[nH]c4c(C)cccc34)cc2c1	/	/	50.6	.	.	.
Fc1cccc(-c2nnn3c2nc(NC2CCCCC2)c2ccccc23)c1	/	/	.	.	.	.
Cn1cc(-c2cc3n(n2)CCC(=O)N3CC(=O)O)c2ccccc21	/	/	43	.	.	.
O=C(CCn1cccn1)N1CCCC(N2CCN(c3cccc(C(F)(F)F)c3)CC2)C1 (configuration not stated)	.	.	34	.	.	.
NC(=O)c1c(NC(=O)c2ccccc2)sc2c1CCN(Cc1ccccc1)C2	.	.	.	.	53	.
COc1cc(Cn2ncc3c4sc(C)cc4n(C)c3c2=O)cc(OC)c1	/	/	.	/	.	/
CC(C)=CC(=O)Nc1ccc(S(=O)(=O)Nc2ccccn2)cc1	.	.	37	.	.	.
O=C1c2ccccc2NC(c2ccc(-c3ccccc3F)o2)N1O (configuration not stated)	.	.	36.1	/	.	/
COC(=O)c1ccc(-n2cncn2)c([N+](=O)[O-])c1	.	.	37	.	.	.
CN(Cc1ccsc1)C(=O)CCc1nnc(Cc2c[nH]c3ccccc23)o1	.	.	36	.	.	.
NC(=O)c1c(NC(=O)c2c(F)cccc2F)sc2c1CCN(Cc1ccccc1)C2	.	.	.	.	49	.
COc1ccc(CC(=O)NCC(c2cccs2)S(=O)(=O)c2ccc(C)cc2)cc1 (configuration not stated)	/	/	.	.	.	.
Cc1ccc(NC(=O)c2cc(N3C(=O)C=CC3=O)ccc2N2CCOCC2)cc1	.	.	.	.	.	.
Cc1nn(-c2ccccn2)c2nc(-c3cccs3)cc(C(=O)NCc3ccco3)c12	83	.	.	.	.	.
O=C(CCCn1c(=O)[nH]c2ccsc2c1=O)N1CCN(c2ccccn2)CC1	.	.	30.4	.	.	.
CCOC(=O)c1ccc(NC(=O)NCc2ccccc2OC)cc1	84	.	.	.	.	.
CCc1ccc(-n2nc(CO)c(C(=O)NCc3cccs3)n2)cc1	/	/	.	.	.	.
CC(C)CC(c1nnnn1C(C)C)N1CCN(c2cccc(Cl)c2)CC1 (configuration not stated)	.	.	.	84.0	.	.
Cc1cc2nccc(/C=C/c3ccc(N(C)C)cc3)c2cc1C	/	/	/	.	/	/
CSc1nnc2c3c4c(sc3nc(-n3nc(C)cc3C)n12)COC(C)(C)C4	80.4	.	.	.	.	.
COc1ccc(NC(=O)c2ccco2)cc1NC(=O)COc1ccc(Cl)c(C)c1	/	/	.	.	.	.
CC[N+](CC)(CC)c1ccc(/C=C/c2ccc3ccccc3n2)cc1	/	/	/	.	/	/
Cc1ccccc1CN1CCC(CNc2ncnc3onc(-c4ccc(F)cc4)c23)CC1	/	/	36	.	.	.
COc1ccc(NC(=O)C2CCCN(S(=O)(=O)c3ccccc3)C2)c(OC)c1 (configuration not stated)	.	.	33	.	.	.
